Reference: PubChem BioAssay (Tox21)
Records with an inconclusive call do not appear. Values without a mark were called inactive. Calls follow the shape of the dose curve; as a rule, active = well fitted cell-killing curve with a large enough effect in the repeat runs; inconclusive = weak or mixed curves, or effect the other way; inactive = flat fitted curve, though single readings scatter.

Assay: Caspase-3/7 induction in HepG2 cells by small molecules, qHTS cell viability counter screen (AID 1346981); also: nearly all actives have a fitted effect of over 30% in size
Details: CellTiter-Fluor fluorescence, 17 h; series mostly up to 92.4 µM; activity change, negative = cytotoxicity: at the top concentration
Description: U.S. Tox21 Program National Center for Advancing Translational Sciences [NCATS] NIH Chemical Genomics Center [NCGC] U.S. Environmental Protection Agency [EPA] National Institutes of Environmental Health Sciences [NIEHS] National Toxicology Program [NTP] U.S. Food and Drug Administration [FDA] Tox21 Assay Overview: Apoptosis is a process of programmed cell death and plays a central role in the development of multicellular organisms. It is a highly regulated process and induces cell death by activating caspases, which are the members of cysteine aspartic acid-specific protease (caspase) family. Caspases involved in apoptosis are classified by their mechanism of action as initiator caspases (caspase-2, -8, -9 and -10) and executioner caspases (caspase-3, -6, and -7). Inhibition of apoptosis results in number of cancers, autoimmune diseases, inflammatory diseases and viral infection. To identify small molecule compounds that induce apoptosis, a homogeneous, luminescent Caspase-Glo 3/7 assay was used. Wild type HepG2 cells were used to screen Tox21 libraries for identifying caspase-3/7 activity inducers. Also cytotoxicity of the compounds was tested in parallel by measuring the cell viability using CellTiter-Fluor assay system in the same wells.
Tox21 Assay Protocol Summary: HepG2 cells were dispensed at 2,000 per well in 5uL of culture medium into white solid bottom 1536-well plates (Corning Life Sciences, Corning, NY) using a Multidrop Combi (Thermo Scientific, Waltham, MA) dispenser. The assay plates were incubated at 37 C and 5% CO2 for 5hr, and then 23nL of compounds dissolved in DMSO and positive control were transferred using a Pintool station ([…], San Diego, CA). The assay plates were incubated at 37C and 5% CO2 for 17hr. For cytotoxicity read, after 16hr incubation at 37C, 1uL CellTiter-Fluor reagent (Promega Corporation, Madison, WI) was added to each well of the assay plates using Flying Reagent Dispenser (FRD, Aurora Discovery, San Diego, CA). After 1hr incubation at 37C and 5% CO2, the fluorescence signal was quantified using a ViewLux plate reader (PerkinElmer, Shelton, CT).
% is scaled to controls: 0 for no effect and ±100 for the full control effect.

Compound | activity change, negative = cytotoxicity
COc1cc(CCC(C)=O)ccc1O | -1.66%
c1ccc(SCCSc2ccccc2)cc1 | 0.447%
C=C(C)C(=O)NCCC[N+](C)(C)C | -0.0408%
O=C(O)C(O)[C@H](O)[C@@H](O)[C@H](O)[C@H](O)CO (stereo not given in full) | 2.74%
Nc1ccc2cc(S(=O)(=O)O)ccc2c1 | -3.04%
O=c1[nH]c(=O)n([C@H]2O[C@H](CO)[C@@H](O)[C@@H]2O)cc1/C=C\Br | 7.19% [at 42.5 µM]
N#CCc1ccccc1[N+](=O)[O-] | -0.418%
Cn1cnc2c(=O)[nH]c(N)nc21 | -1.17%
[O-][N+](=Nc1ccccc1)c1ccccc1 | -2.98%
CC/C=C\C#N | -0.785%
COC(=O)CCCC(=O)O | 2.39%
CCOC(=O)Cn1c(=O)sc2cccc(Cl)c21 | -1.13%
CN(C)N=Nc1ccccc1 | 5.5%
C1=C\CC/C=C\CC/C=C\CC/1 | 2.92%
C[N+](C)(C)CC[N+]1(C)Cc2c(Cl)c(Cl)c(Cl)c(Cl)c2C1 | -1.24% [at 42.5 µM]
Nc1cc(C(Cl)=C(Cl)Cl)c(S(N)(=O)=O)cc1S(N)(=O)=O | -0.295% [at 42.5 µM]
C=CC(=O)N1CCOCC1 | 1.49%
Nc1[nH]c(=O)ncc1F | 5.34% [at 42.5 µM]
NC1CCN(c2cccc(Cl)n2)CC1 | -0.159% [at 42.5 µM]
CC(C)(C)CC(C)(C)N | -4.17%

Compound | activity change, negative = cytotoxicity
COc1cc(C(=O)N2CCOCC2)cc(OC)c1OC | 6.96% [at 42.5 µM]
CC(C)(C)OC(=O)N1C[C@@H](F)C[C@H]1C(=O)O | -2.48%
CCCC(C)CO (stereo not given) | -0.577%
COc1cc(O)cc(O)c1 | 4.86% [at 42.5 µM]
Cc1ccccc1Br | -2.91%
Cc1ccccc1C(=O)O | -21.3%
OC1OC[C@@H](O)[C@H](O)[C@H]1O (stereo not given in full) | -0.854%
CC/C=C\CCCCO | 2.67%
C=CCOc1nc(OCC=C)nc(OCC=C)n1 | 9.02%
Oc1cc(O)c2c(c1)O[C@H](c1ccc(O)c(O)c1)[C@H](O)C2 | 5.49% [at 42.5 µM]
CC1=CC(C)C(C=O)C(C)C1 (stereo not given) | 5.74%
CCN1CCCC1CNC(=O)c1cc(S(N)(=O)=O)ccc1OC (stereo not given) | -7.48%
CCCCCN(CCCCC)C(=O)C(CCC(=O)O)NC(=O)c1ccc(Cl)c(Cl)c1 (stereo not given) | 1.67% [at 42.5 µM]
Nc1ncnc2c1ncn2Cc1c(F)cccc1Cl | 1.97% [at 42.5 µM]
CCOC(=O)Nc1ccc2c(c1)N(C(=O)CCN1CCOCC1)c1ccccc1S2 | -5.92% [at 42.5 µM]
C1COCCO1 | -6.56%
CCC(C)OC(=O)N1CCCCC1CCO (stereo not given) | -5.12%
O=C(O)c1ccccc1-c1ccc(C(F)(F)F)cc1 | 4.43% [at 42.5 µM]
CC(C)COC(=O)C(C)C | 12.3%
Cc1c(C)n(CCN(C)C)c2ccc(C(=O)OCCN(C)C)cc12 | -15.3% [at 42.5 µM]
